# Keap1 Nrf2 FP: inhibitors of human Keap1-Nrf2 protein-protein interaction; Q14145; Keap1 Kelch-Nrf2 peptide fluorescence polarization, 1536-well; inhibition, % at 9.4 µM; hit rate 0.15% among 340,000; AID 504523; in the data active = inhibition above about 12%;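 also: human Keap1 Kelch domain with fluorescein labeled Nrf2 9mer peptide probe; 0% = neutral control wells and 100% = peptide positive control; higher means more block of Keap1 binding to Nrf2 peptide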
# C-LANA FP: blocks KSHV LANA C-terminal domain binding to DNA. hit rate 0.078% among 340,000. AID 504423. inhibition, % at 9 µM. MBP-C-LANA/FAM-LBS DNA binding, fluorescence polarization;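 active = highest replicate inhibition at or above 60% at 9 µM, even if other replicates fall short; inactive = all replicates below 60% inhibition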;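 also: 0% = neutral control wells and 100% = 4 µM acridine orange control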
# RTF Ca sens inh: cardiac RTF calcium desensitization. P19429+P45379. IANBD-labeled cardiac RTF, Ca2+ fluorescence. inhibition, % at 7.15 µM. hit rate 0.12% among 340,000. AID 493244;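 active = inhibition above the mean inhibition of all tested compounds plus 3 SD, cut at about 17% in these data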;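 also: assay run at fixed EC70 calcium of 1.6 mM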
# eLon inh: inhibitors of E. coli Lon protease | purified E. coli Lon protease, fluorescence polarization | AID 602123 | P0A9M0 | hit rate 0.42% among 360,000 | inhibition, % at 7.94 µM; in the data active = inhibition above about 13%, passing the limit was not always enough;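 also: 0% = enzyme with probe and DMSO and 100% = no enzyme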
# Target sequence (P0A9M0 whole entry, looked up): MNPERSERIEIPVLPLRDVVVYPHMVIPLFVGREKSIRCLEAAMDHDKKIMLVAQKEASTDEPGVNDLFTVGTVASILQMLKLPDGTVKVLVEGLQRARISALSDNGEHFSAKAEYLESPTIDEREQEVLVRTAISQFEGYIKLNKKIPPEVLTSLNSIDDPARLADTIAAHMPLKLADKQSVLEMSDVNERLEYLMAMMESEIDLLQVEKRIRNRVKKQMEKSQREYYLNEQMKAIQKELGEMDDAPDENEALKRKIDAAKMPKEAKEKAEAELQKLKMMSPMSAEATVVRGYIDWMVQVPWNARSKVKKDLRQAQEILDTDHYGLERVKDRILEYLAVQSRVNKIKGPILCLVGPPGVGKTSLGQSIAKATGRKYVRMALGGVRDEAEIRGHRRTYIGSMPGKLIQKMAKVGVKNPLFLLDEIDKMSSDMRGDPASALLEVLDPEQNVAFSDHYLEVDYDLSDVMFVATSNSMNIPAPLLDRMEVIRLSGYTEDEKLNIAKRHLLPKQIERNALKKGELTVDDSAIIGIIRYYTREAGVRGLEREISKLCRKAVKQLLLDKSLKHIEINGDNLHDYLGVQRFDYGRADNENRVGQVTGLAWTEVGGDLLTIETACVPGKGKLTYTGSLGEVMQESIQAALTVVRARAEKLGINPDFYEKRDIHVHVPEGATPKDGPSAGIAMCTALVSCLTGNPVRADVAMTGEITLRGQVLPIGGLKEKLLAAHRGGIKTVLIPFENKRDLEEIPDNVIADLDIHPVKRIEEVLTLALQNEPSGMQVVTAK
# RTF Ca sens act: cardiac RTF calcium sensitization; IANBD-labeled TnC RTF fluorescence at EC20 calcium; 0% EC20 calcium, 100% full calcium; activation, % at 7.2 µM; hit rate 0.24% among 340,000; AID 493008; P19429+P45379;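 active = activation above the mean over all tested compounds plus 3 SD, cut at about 30% in these data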;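 also: rise in fluorescence read as greater calcium sensitivity of cardiac thin filaments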
# * hit, by the source's call; i = inactive; · = no result shown; + = active, no number. Rows were chosen to be rich in hits. Some 0.82% of all compounds tested hit in one or more screens of this group.
SMILES,Keap1 Nrf2 FP,C-LANA FP,RTF Ca sens inh,eLon inh,RTF Ca sens act
O=C(CCc1ccc(S(=O)(=O)N2CCOCC2)cc1)OCC(=O)c1ccccc1,-9,0,-3,-14,37*
O=C(O)CC/C(=C\c1ccc(Cl)c([N+](=O)[O-])c1)c1nc2ccccc2s1,-1,1,3,1,-5
CCCN1C(=O)/C(=C/c2c(NCCCOCC)nc3c(C)cccn3c2=O)SC1=S,-8,0,-7,-48,4
Cc1ccccc1-c1ccc2c(c1)O[C@@H](CN(C)C(=O)Nc1ccc(C(F)(F)F)cc1)[C@H](C)CN([C@@H](C)CO)S2(=O)=O,·,·,·,12,·
CC(=O)c1cc(NC(=O)c2ccc(C)cc2)c(=O)oc1/C=C/N(C)C,-5,-1,-26,-84,36*
N#CC1=C(N)OC2=C(C(=O)CCC2)C1c1ccccc1 (stereo unspecified),0,1,-8,-5,-2
OCC[C@H]1NCc2cc(CO)cc(-c3ccccc3)c21,-2,1,-2,-6,-4
O=C(NCCc1ccccc1)c1cc(S(=O)(=O)N2CCCCC2)c[nH]1,·,·,·,-1,·
CCCCn1nnnc1C(c1ccccc1)N1CCCN(Cc2ccc(F)cc2)CC1 (stereo unspecified),·,·,·,1,·
CCOC(=O)C1(C)CCCN1C(=O)c1snnc1C (stereo unspecified),·,·,·,2,·
O=C1c2cccc3c(N4CCCCC4)ccc(c23)C(=O)N1c1ccccn1,0,7,-26,10,9
CCN1CCN(Cc2c(O)ccc3c2O/C(=C\C=C\c2ccccc2)C3=O)CC1,-64,8,-137,-188,140*
O=C(COC(=O)/C=C/c1cccc(Cl)c1)NC1CCCC1,-1,-2,-6,11,-7
CCOC(=O)c1cc(C#N)c(SCC(=O)c2cc(C#N)c(SC)nc2C)[nH]c1=O,9,31,-72,-4,58*
CCN(CC)c1ccc(/C=C2\SC(N)=NC2=O)cc1,-15,-5,-45,-275,33*
N=c1n(Cc2ccccc2)c2ccccc2n1CC(O)c1ccco1 (stereo unspecified),0,22,-57,-51,40*
C=CCOC(=O)C1=C[C@@H](c2csc3ccccc23)C[C@@H](OCc2ccc(CO)cc2)O1,-9,-2,5,6,7
NC(=O)c1c(NC(=O)c2ccccc2)sc2c1CCN(Cc1ccccc1)C2,-17,4,-34,-169,49*
O=C1/C(=C/c2cccc(F)c2)Oc2cc(O)ccc21,-3,8,-43,-46,49*
CCN(CC(=O)Nc1c(F)cccc1F)C(=O)c1ccc2ccccc2n1,-3,0,-11,-3,-11
CN1C=CC=C/C1=C1/N=C(c2ccccc2)OC1=O,-1,0,0,1,10
c1ccc(COc2ncnc3c2ncn3CCCNC2CCN(Cc3ccccc3)CC2)cc1,·,·,·,-3,·
CC(C)C(NS(=O)(=O)c1ccccc1)C(=O)N1CCN(C(=O)c2ccco2)CC1 (stereo unspecified),-5,-2,2,4,2
O=C1NC[C@H](Cc2ccc(O)cc2)N(C[C@@H]2CCCN2C[C@H](Cc2ccc(O)cc2)N2C[C@H](Cc3ccccc3)N(CCc3ccccc3)C(=O)C2=O)C1=O,·,·,·,-8,·
COc1ccc2nc3ccccc3nc2c1NC(=O)c1ccc(Cl)cc1Cl,-15,1,-35,-7,361*
SMILES,Keap1 Nrf2 FP,C-LANA FP,RTF Ca sens inh,eLon inh,RTF Ca sens act
C[C@@H]1CN([C@H](C)CO)C(=O)c2cc(-c3ccc(C(=O)N(C)C)cc3)cnc2O[C@@H]1CN(C)C(=O)c1cccnc1,·,·,·,-5,·
O=C1N=C(N2CCOCC2)S/C1=C/c1ccc(-c2ccc(F)cc2)o1,-1,-1,-14,-11,6
O=[N+]([O-])c1ccc(N2N=C(c3ccccc3)CC2c2ccccc2O)cc1 (stereo unspecified),-8,-1,-53,-222,47*
O=C(NC12CC3CC(CC(C3)C1)C2)c1ccc(-c2ccccc2Cl)o1,1,-3,2,19*,8
COc1ccc(/C=c2\s/c(=C/C(=O)c3ccc(C)cc3)[nH]c2=O)cc1OC,-4,2,-42,i,30*
O=C(O)Cc1ccc(N=Nc2c(O)c(C(=O)O)cc3ccccc23)cc1,-2,92*,17,15,-19
Cc1ccc(-n2nc3c(=O)n(CC(=O)NCCCc4ccccc4)nc(C)c3c2C)cc1,4,-1,11,2,-1
Cc1ccc(C(=O)NN2C(=O)/C(=C/c3cn(C)c4ccccc34)SC2=S)cc1,-2,3,-55,-103,77*
COc1ccc(/C=c2\s/c(=C/C(=O)c3ccc(C)cc3)[nH]c2=O)c(OC)c1,2,1,-166,i,99*
N#C/C(=C\Nc1ccc2cn[nH]c2c1)c1nc(-c2ccccc2)cs1,-1,-3,-2,-7,-6
CC1C/C(=C/c2cccn2C)C(=O)/C(=C/c2cccn2C)C1 (stereo unspecified),-16,-7,-410,-145,375*
O=C(CSc1nnc(-c2ccco2)c(-c2ccco2)n1)Nc1ccccc1,-1,6,1,157*,-6
COc1cc(/C=C(\C#N)c2nc3ccccc3s2)ccc1OCC(=O)Nc1ccccc1,11,8,-23,-78,34*
CCN1CCN(C2=CC3=CC(=C(C#N)C#N)CCC3CC2)CC1 (stereo unspecified),-394,-61,i,i,+
CCN1/C(=C/C=C2/SC(=Nc3cccc4ncccc34)N(C)C2=O)Sc2ccccc21,0,2,-28,-146,41*
CSc1nc2[nH]c(=O)n(O)c(=O)c2n1Cc1ccccc1,1,-2,-1,-2,-4
CC(C)[C@@H](C(=O)N[C@@H](CCc1ccc(O)cc1)C(=O)O)N(C)C(=O)[C@H](CO)NC(=O)[C@@H](O)[C@H](N)CCCCCCCCl,·,·,·,-4,·
O=C1CSC(=S)N1/N=C/c1cc(Br)c(O)c(Br)c1,-263,-22,-120,i,56*
N#C/C(=C/c1ccc(N2CCOCC2)o1)c1nc2ccccc2[nH]1,-116,-26,-195,i,244*
CC(C)Nc1nc(Nc2ccc(F)cc2)c2sccc2n1,·,·,·,6,·
O=C1c2ccccc2NC(c2cn[nH]c2-c2ccc(Cl)cc2)N1O (stereo unspecified),12*,8,-9,13,5
CCc1nc2c(OCCc3cccc(OC)c3)cccn2c1N(C=O)Cc1ccccc1,·,·,·,-4,·
O=C1NC(c2ccc(Br)cc2)Nc2ccccc21 (stereo unspecified),-6,107*,0,-2,1
CCN(CC)CCN(C)C(=O)c1[nH]c(C(F)(F)F)nc1-c1ccccc1,·,·,·,-5,·
O=C1NC(c2ccc(Cl)c([N+](=O)[O-])c2)Nc2ccccc21 (stereo unspecified),-7,0,-5,3,4
COc1ccc(COc2cc(-c3cccc(OC)c3)nc3ccc(NC(=O)c4ccc(C)cc4)cc23)cc1,-4,2,2,-14,33*
O=C(CCN1C(=O)/C(=C/c2ccccc2)SC1=S)NNC(=O)c1cccnc1,5,-1,-43,2,35*

# Screens as filed in PubChem.
